Screen size: about 59,000 compounds; about 6,200 (11%) were called active. Another 9% or so got no clear call; they are omitted. Cut-off read from the data, not from the text of the source: active = max dye-equivalent concentration above about 10 nM; inconclusive = mostly about 1.1 nM to 9.6 nM; inactive = weaker than that. The sample as a whole holds a higher share of actives than the screen did.
Experiment: qHTS Assay for Spectroscopic Profiling in 4-MU Spectral Region
Details: compound autofluorescence, 340/450 nm, 4-MU equivalents; hits give high values
Source text: NIH Molecular Libraries Screening Centers Network [MLSCN] NIH Chemical Genomics Center [NCGC] […] Occasionally, the artifactual effect may originate from the compounds own spectral or other biophysical properties which generally tend to track its assay concentration. Pre-screening/profiling the library with respect to the compounds spectral properties should help one exclude false positives early on. While the most informative fluorescent profiling data set is obtained by performing a full excitation and emission scan of each well by using a monochromator-based plate reader, such an approach is practical only on a very limited scale as scanning each well requires long time. An alternative approach, applied here, is to perform plate reader scans using selected excitation and emission wavelength pairs to generate a multidimensional relational database that correlates compound concentration and the respective relative fluorescence intensity at a given wavelength set. A standard curve of 4-methylumbelliferone (4-MU) present on each plate as six-point concentration series, was used to compute a normalized fluorescence response, termed dye-equivalent concentration, for each compound at each concentration.
NCGC Assay Protocol Summary: Buffer: 100 mM Tris buffer, pH 8.0 Dye standard plate: The wells in columns 1 through 4 of a Kalypsys polypropylene 1536-well compound plate were filled with standard solutions of fluorophore corresponding to the spectral region of interest. Solutions of 4-MU were placed in the following wells: A1, B1: 3 mM, A2, B2: 300 uM, A3, B3: 30 uM, A4, B4: zero (DMSO), C1, D1: 3 uM, C2, D2: 900 nM, C3, D3: 300 nM, C4, D4: zero (DMSO). Assay Steps: Six uL of buffer were dispensed to 1536-well Greiner black plates. Compounds and dye standards (23 nL) were transferred via Kalypsys PinTool. The plates were incubated for 15 min at room temperature, and then read on ViewLux (Perkin-Elmer) High-throughput CCD imager using 340 nm and 450 nm excitation and emission filter set. Keywords: NIH Roadmap, MLSCN, MLI, MLSMR, qHTS, NCGC, Fluorescent Profiling, 4MU, 4-MU

| SMILES | max dye-equivalent concentration |
| --- | --- |
| Cc1cc(C)n(-c2nc(SCC(=O)N3CCCC3)c3c4c(sc3n2)CCCC4)n1 | inactive |
| Cc1cc(C(=O)NCCCc2ccccc2)no1 | inactive |
| O=C(CNC(=O)c1ccc(Cl)cc1Cl)NCC(=O)Nc1ccccc1N1CCOCC1 | inactive |
| Cn1cccc1C(=O)NC(=O)COC(=O)Cc1coc2ccc3ccccc3c12 | 30 nM (active) |
| CCNc1ncc2ncc(=O)n(Cc3cccc(OC)c3)c2n1 | 14 nM (active) |
| CCCn1c(=NC(C)=O)c(C(=O)OCC)cc2c(=O)n3ccccc3nc21 | 3500 nM (active) |
| Cc1ccc(C(=O)NCC(=O)O)cc1S(=O)(=O)N1CCCCC1 | inactive |
| CSc1nnc(-c2ccncc2)n1CCCN1CCCC1=O | inactive |
| CC(=O)Nc1cccc(-c2cnc3ccccc3n2)c1 | inactive |
| C#CCNc1nc(C(C)C)nc2c1nnn2Cc1ccccc1F | inactive |
| Cc1cccn2c(=O)c3cc(C(=O)NCc4ccccn4)n(C)c3nc12 | 190 nM (active) |
| COc1ccc(-n2c(C)cc(C(=O)CSc3nnc(-c4cccs4)o3)c2C)cc1 | inactive |
| COc1cc(C(=O)Nc2nccs2)cc(OC)c1OC | inactive |
| O=C(Nc1ccn(Cc2ccc(F)cc2)n1)c1ccncc1 | inactive |
| COc1cccc(N(CC(=O)Nc2cccc(N(C)S(C)(=O)=O)c2)S(C)(=O)=O)c1 | inactive |
| CCOc1ccccc1NC(=O)CCN1CCN(S(=O)(=O)c2ccc(OC)cc2)CC1 | inactive |
| Cn1c2ccccc2c2c(C(=O)N3CCN(c4ccc(F)cc4)CC3)cn(C3CCCC3)c(=O)c21 | 16 nM (active) |
| C/C(O)=C\c1nc(=O)c2c(C)cc(C)nc2n1-c1ccccc1 | 43 nM (active) |
| O=C(Cn1nnc(-c2ccc3c(c2)OCO3)n1)NCc1ccco1 | inactive |
| Cn1c(CCN2CCCCCC2)nc2cc(NC(=O)Nc3ccccc3)ccc21 | inactive |
| Cc1cnc(CNc2ncncc2-c2ccccc2Cl)cn1 | inactive |
| COc1ccccc1Nc1ncc(C(C)=O)c(C)n1 | inactive |
| CC1=C(C(=O)OC2CCCCC2)C(c2cccnc2)n2ncnc2N1 (centres undefined) | inactive |
| COc1cc2cc(CN(CCN3CCCC3)C(=O)Nc3ccccc3Cl)c(=O)[nH]c2cc1OC | 250 nM (active) |
| CCOc1ccc(OCC)c(NC(=O)CSc2nnc(Cn3cnc4ccccc43)n2C)c1 | inactive |
| Cc1ccc2c(NC(=O)C3CC3)cccc2n1 | inactive |
| O=C(CSc1nnc(-c2ccoc2)o1)N1CCOCC1 | inactive |

| SMILES | max dye-equivalent concentration |
| --- | --- |
| COc1cc(-c2nn3c(-c4cccc(C)c4)nnc3s2)cc(OC)c1OC | 1900 nM (active) |
| CN1CCN(c2ncncc2-c2ccc(C(=O)N(C)C)cc2)CC1 | inactive |
| CCn1ccnc1C[C@@H]1COc2ccccc2O1 | inactive |
| Cc1ccc(OCc2nc(C#N)c(N3CCCC3)o2)cc1 | inactive |
| Cc1ccc(-n2c(N)c(C(=O)N3CCOCC3)sc2=S)c(C)c1 | inactive |
| C=CCNc1nnc(SCC(=O)N2CCCCC2)c2ccccc12 | 16 nM (active) |
| Cc1nc2cnc(N3CCNCC3)nc2n(CCc2ccccc2)c1=O | 49 nM (active) |
| c1ccc(-n2nnnc2N2CCOCC2)cc1 | inactive |
| O=C(C1CCCO1)N1CCC(c2nc3ccccc3[nH]2)CC1 (centres undefined) | inactive |
| O=C(OCC(=O)N1CCN(C(=O)c2ccco2)CC1)c1ccccc1Cc1ccccc1 | inactive |
| CCOc1ccc(NC(=O)CC2NCCNC2=O)cc1 (centres undefined) | inactive |
| Cc1noc(C)c1-c1nccc(N2CCOCC2)n1 | inactive |
| CCOC(=O)N1CCN(C(=O)c2n[nH]c(=O)c3ccccc23)CC1 | inactive |
| O=C(c1ccco1)N1CCN(CC(=O)N(C2CCCCC2)C2CCS(=O)(=O)C2)CC1 (centres undefined) | inactive |
| CCN1C(=O)/C(=C\N2CCN(c3ccccc3)CC2)SC1=S | inactive |
| C(=C\c1ccccc1)/CSc1nnc(-c2cccnc2)n1Cc1ccco1 | inactive |
| CNc1cc(-c2c(C)noc2C)ncn1 | inactive |
| O=C(c1cccs1)N1CCC(c2nc3ccccc3s2)CC1 | inactive |
| c1ccc(-n2ncc3c(N4CCCC4)ncnc32)cc1 | inactive |
| Cc1cccc2cc(CN(Cc3ccc4c(c3)OCO4)Cc3nnnn3C3CCCC3)c(=O)[nH]c12 | inactive |
| COc1cccc(NC(=O)c2ccccc2SC)c1 | inactive |
| COc1cccc(N(CC(=O)NC2CCCC2)C(=O)Cn2nnc(-c3ccc(C)cc3)n2)c1 | inactive |
| O=C(Nc1cnn(Cc2ccc(Cl)cc2)c1)C1CCCC1 | inactive |
| COc1ccc(OCc2ccc(-c3nc4ccccc4c(=O)n3N)o2)cc1 | inactive |
| CCC(CC)C(=O)Nc1cc(C(=O)OC)cc(C(=O)OC)c1 | inactive |
| COc1ccccc1CNc1ncncc1-c1cccnc1 | inactive |
| CC1(C)CC(=O)c2cc(OCC(=O)NCC3CCCO3)ccc2O1 (centres undefined) | 1700 nM (active) |
